Measured values published in the supplement of paper PMC10849652.
Targets with a hit are over-represented here; the source holds about 8,800 in all. About 0.5% of all pairs of compound and target were hits.

Experiments:
Experiment in all cases: log2 fold change, soluble protein after heating vs DMSO (PISA); higher = thermal stabilisation; K562 lysate, 10 uM; active = over 0.2 and 3.5 SD of the protein, either way, in both replicates (recomputed)
[1] = compound: C1=CC=C(C=C1)[C@H](COC2=CC3=C(C=C2)NC(=O)N3)NC(=O)C4=CC=CN(C4=O)CC5=CC(=C(C=C5)F)F
How it was run: (§1)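 Log-two fold change in thermal stability relative to solvent controls is reported from duplicates. For each sample, crude K562 extract from dounce-homogenised pellets in PBS pH 7.4 with 1 mM MgCl2, at 1 mg/mL protein, was treated with 10 μM compound for 30 min. Aliquots heated for 3 min across 48°C-58°C were pooled, brought to 0.5% NP-40 at 4°C and cleared at 21,000xg for 90 min. The supernatant was quantified by TMTpro 16plex LC-MS/MS with channel sums equalised.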

[2] = compound: CC1=C(SC2=C1C(=N[C@H](C3=NN=C(N32)C)CC(=O)N)C4=CC=C(C=C4)Cl)C
How it was run: as §1

[3] = compound: CC1=C2C(=CC=C1)N=C(N(C2=O)C3=CC=CC=C3C)CN4C=NC5=C(N=CN=C54)N
How it was run: as §1

[4] = compound: Cc1sc2c(c1C)C(c1ccc(Cl)cc1)=N[C@@H](CC(=O)OC(C)(C)C)c1nnc(C)n1-2
How it was run: as §1

[5] = compound: c1ccc([C@@H]2C[C@H]2NC2CCNCC2)cc1
How it was run: as §1

Measured: log2 fold change

LUZP1 (UniProt Q86V48)
Sequence of UniProt Q86V48 (Q86V48 whole entry, looked up): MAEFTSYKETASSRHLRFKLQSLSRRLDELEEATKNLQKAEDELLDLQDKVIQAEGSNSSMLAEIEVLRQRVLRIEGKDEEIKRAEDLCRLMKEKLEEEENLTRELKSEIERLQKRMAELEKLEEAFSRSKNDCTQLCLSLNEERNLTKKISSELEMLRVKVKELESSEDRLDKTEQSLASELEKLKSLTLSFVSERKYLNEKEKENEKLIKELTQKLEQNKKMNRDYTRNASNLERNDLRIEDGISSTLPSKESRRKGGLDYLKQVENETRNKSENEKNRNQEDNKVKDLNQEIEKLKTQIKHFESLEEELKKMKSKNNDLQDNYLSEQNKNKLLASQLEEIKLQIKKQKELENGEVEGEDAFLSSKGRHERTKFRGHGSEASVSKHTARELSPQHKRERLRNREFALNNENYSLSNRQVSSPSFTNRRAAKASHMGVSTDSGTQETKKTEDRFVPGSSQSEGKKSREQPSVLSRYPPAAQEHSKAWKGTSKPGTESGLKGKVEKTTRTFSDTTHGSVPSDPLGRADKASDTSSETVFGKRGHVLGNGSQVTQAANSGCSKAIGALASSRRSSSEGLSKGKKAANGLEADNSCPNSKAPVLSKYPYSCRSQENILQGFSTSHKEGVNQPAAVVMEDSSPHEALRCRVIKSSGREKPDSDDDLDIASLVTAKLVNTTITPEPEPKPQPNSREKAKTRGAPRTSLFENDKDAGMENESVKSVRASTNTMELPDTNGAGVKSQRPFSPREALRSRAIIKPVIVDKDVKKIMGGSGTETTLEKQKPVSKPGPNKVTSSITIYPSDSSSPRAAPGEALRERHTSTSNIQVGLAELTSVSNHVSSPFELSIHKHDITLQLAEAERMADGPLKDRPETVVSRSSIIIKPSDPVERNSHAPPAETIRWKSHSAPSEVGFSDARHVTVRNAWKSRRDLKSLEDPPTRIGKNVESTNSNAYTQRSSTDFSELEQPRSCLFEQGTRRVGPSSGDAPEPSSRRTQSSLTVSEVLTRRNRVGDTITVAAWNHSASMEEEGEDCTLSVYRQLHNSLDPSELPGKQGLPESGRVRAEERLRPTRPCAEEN
inactive: [1] 0.039 | [2] -0.113 | [3] 0.032 | [4] 0.007 | [5] -0.056

LSS (UniProt P48449)
inactive: [1] 0.016 | [2] -0.083 | [3] 0.014 | [4] -0.012 | [5] -0.007

KNSTRN (UniProt Q9Y448)
inactive: [1] 0.097 | [2] -0.057 | [3] 0 | [4] 0.002 | [5] 0.034

MBLAC2 (UniProt Q68D91)
Sequence of UniProt Q68D91 (Q68D91 whole entry, looked up): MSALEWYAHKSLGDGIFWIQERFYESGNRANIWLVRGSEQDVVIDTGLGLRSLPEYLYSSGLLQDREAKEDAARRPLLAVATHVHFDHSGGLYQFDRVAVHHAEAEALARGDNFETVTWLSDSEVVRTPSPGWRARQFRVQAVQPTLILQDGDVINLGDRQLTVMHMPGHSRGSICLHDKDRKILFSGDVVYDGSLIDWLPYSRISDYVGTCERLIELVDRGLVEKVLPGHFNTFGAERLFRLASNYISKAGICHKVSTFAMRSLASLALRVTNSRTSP
inactive: [1] -0.011 | [2] -0.005 | [3] 0.001 | [4] 0.013 | [5] -0.033

MAP11 (UniProt Q8WVR3)
Sequence of UniProt Q8WVR3 (Q8WVR3 whole entry, looked up): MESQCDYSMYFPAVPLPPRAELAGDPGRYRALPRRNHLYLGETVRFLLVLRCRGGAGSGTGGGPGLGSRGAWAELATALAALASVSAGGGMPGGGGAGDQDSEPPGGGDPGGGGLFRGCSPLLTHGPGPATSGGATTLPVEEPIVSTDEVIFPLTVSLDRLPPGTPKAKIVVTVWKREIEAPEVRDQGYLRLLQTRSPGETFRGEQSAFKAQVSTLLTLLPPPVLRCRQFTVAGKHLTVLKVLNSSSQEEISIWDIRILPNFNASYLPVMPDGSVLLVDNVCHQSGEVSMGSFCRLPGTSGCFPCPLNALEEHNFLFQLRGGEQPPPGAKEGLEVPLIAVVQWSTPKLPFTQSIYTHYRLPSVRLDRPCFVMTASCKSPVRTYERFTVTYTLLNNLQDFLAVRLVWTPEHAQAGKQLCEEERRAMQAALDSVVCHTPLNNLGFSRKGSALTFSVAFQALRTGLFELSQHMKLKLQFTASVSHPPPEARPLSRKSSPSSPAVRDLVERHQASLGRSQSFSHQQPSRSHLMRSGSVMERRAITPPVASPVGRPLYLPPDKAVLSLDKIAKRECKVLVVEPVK
inactive: [1] -0.103 | [2] 0 | [3] -0.006 | [4] 0.063 | [5] -0.03

MED16 (UniProt Q9Y2X0)
inactive: [1] 0.019 | [2] 0.022 | [3] 0.029 | [4] 0.001 | [5] 0.087

MORC3 (UniProt Q14149)
inactive: [1] 0.013 | [2] 0 | [3] 0.003 | [4] 0.013 | [5] 0.012

LRRC40 (UniProt Q9H9A6)
Sequence of UniProt Q9H9A6 (Q9H9A6 whole entry, looked up): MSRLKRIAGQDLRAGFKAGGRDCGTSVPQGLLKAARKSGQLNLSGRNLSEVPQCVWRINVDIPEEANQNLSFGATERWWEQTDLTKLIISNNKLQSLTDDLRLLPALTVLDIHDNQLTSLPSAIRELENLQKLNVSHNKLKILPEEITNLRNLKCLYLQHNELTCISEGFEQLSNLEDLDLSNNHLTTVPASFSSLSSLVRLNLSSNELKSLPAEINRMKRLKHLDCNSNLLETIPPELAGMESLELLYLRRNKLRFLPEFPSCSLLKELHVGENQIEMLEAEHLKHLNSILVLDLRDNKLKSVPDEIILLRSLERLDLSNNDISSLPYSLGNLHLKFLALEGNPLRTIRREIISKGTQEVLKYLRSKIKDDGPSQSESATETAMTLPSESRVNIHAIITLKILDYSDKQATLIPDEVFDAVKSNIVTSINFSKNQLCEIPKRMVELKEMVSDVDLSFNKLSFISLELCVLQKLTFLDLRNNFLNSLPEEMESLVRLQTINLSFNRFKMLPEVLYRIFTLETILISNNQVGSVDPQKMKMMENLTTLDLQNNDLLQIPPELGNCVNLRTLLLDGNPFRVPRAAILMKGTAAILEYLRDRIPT
inactive: [1] 0.001 | [2] 0.003 | [3] 0.003 | [4] 0.012 | [5] 0.034

LYRM4 (UniProt Q9HD34)
Sequence of UniProt Q9HD34 (Q9HD34 whole entry, looked up): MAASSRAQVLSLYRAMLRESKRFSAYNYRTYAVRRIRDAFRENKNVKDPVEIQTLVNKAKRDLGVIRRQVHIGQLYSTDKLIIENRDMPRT
inactive: [1] -0.03 | [2] 0.074 | [3] 0.077 | [4] 0.006 | [5] 0.004

MRPL15 (UniProt Q9P015)
inactive: [1] -0.016 | [2] 0.04 | [3] 0.003 | [4] 0.04 | [5] -0.212

MCU (UniProt Q8NE86)
inactive: [1] 0.021 | [2] 0.028 | [3] -0.031 | [4] -0.023 | [5] 0.015

KIF15 (UniProt Q9NS87)
inactive: [1] -0.008 | [2] -0.003 | [3] 0.021 | [4] -0.02 | [5] 0.013

MAD2L2 (UniProt Q9UI95)
Sequence of UniProt Q9UI95 (Q9UI95 whole entry, looked up): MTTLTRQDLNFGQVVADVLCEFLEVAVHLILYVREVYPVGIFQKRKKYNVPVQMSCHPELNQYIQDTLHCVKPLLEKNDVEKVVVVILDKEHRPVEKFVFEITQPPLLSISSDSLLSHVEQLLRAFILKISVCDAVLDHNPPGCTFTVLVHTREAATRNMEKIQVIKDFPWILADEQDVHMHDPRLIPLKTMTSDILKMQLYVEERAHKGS
inactive: [1] -0.032 | [2] -0.006 | [3] -0.018 | [4] -0.085 | [5] 0.096

MPP1 (UniProt Q00013)
Sequence of UniProt Q00013 (Q00013 whole entry, looked up): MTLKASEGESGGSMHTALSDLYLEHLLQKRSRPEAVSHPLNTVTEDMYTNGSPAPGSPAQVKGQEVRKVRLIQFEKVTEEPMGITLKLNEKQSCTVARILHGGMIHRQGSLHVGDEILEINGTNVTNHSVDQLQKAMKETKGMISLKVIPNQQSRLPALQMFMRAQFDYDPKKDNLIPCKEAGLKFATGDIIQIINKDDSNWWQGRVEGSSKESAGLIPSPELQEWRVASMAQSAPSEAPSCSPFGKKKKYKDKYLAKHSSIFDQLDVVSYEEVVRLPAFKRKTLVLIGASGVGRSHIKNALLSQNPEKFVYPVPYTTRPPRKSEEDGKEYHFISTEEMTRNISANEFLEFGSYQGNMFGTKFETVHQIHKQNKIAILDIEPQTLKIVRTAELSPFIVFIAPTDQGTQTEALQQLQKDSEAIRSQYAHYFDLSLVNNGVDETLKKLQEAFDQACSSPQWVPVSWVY
inactive: [1] -0.01 | [2] 0.006 | [3] 0.024 | [4] 0.016 | [5] 0.044

LARS (UniProt Q9P2J5)
inactive: [1] -0.02 | [2] -0.007 | [3] 0.015 | [4] 0.04 | [5] 0.077

LPCAT1 (UniProt Q8NF37)
Sequence of UniProt Q8NF37 (Q8NF37 whole entry, looked up): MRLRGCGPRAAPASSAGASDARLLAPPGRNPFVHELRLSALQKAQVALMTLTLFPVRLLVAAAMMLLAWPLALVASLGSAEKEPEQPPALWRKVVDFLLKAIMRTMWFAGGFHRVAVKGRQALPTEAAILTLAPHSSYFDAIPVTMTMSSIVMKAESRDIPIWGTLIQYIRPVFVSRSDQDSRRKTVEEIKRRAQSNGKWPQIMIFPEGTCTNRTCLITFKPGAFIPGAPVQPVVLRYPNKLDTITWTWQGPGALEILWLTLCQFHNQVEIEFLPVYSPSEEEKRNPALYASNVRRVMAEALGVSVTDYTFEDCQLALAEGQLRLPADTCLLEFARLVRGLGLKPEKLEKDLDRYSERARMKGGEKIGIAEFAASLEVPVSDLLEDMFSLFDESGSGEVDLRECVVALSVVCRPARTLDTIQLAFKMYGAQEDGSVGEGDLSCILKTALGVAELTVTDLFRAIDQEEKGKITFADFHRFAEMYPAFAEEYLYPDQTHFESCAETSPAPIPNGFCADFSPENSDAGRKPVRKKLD
inactive: [1] -0.071 | [2] 0.056 | [3] 0.066 | [4] 0 | [5] -0.115

LSM11 (UniProt P83369)
Sequence of UniProt P83369 (P83369 whole entry, looked up): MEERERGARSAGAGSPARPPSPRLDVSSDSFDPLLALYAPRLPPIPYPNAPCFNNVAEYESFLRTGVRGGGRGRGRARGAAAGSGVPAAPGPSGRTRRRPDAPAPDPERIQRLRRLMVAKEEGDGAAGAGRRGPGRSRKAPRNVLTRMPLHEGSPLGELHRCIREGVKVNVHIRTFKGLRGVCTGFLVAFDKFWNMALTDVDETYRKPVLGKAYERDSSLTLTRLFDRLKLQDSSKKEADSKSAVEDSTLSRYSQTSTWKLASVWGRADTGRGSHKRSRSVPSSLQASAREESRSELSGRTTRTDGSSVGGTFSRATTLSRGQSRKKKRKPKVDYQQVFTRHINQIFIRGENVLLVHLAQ
inactive: [3] 0.285 | [4] -0.045 | [5] -0.089

LEPROT (UniProt O15243)
inactive: [1] 0.049 | [2] -0.009 | [5] -0.161

MME (UniProt P08473)
Sequence of UniProt P08473 (P08473 whole entry, looked up): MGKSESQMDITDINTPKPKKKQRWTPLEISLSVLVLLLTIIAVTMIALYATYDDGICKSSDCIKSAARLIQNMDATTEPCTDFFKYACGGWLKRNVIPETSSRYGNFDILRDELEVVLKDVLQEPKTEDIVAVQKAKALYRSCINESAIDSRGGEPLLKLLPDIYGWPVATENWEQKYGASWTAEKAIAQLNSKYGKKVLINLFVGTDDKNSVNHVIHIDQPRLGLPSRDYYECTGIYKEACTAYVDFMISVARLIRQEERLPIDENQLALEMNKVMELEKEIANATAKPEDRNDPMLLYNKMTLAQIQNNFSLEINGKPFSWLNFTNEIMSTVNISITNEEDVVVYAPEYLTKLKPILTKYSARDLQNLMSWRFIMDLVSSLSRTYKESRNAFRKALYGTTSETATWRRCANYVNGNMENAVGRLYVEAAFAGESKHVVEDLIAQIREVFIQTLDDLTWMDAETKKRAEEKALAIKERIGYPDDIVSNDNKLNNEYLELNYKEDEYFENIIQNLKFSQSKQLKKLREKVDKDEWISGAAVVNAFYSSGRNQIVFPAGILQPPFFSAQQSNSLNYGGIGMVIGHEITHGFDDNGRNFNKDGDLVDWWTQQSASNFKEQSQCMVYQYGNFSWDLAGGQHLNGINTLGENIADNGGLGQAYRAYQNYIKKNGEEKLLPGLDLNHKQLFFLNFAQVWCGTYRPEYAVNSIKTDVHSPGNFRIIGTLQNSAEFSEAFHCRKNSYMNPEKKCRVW
inactive: [1] -0.152 | [2] 0.041 | [4] 0.232 | [5] -0.001
